# A selection: hits, their analogues and other compounds. The true share with any hit is near 7.2%.
# RE007 growth inh – qHTS Assay for Inhibitors of the HIV-1 protein Vpr; S. pombe RE007 Vpr strain, BacTiter-Glo ATP luminescence, 24 h; Potency, µM (titrated, usually from 92.2 µM), inactives show at the top dose activity change, negative = less growth, most hits filed as inhibitors; actives 0.21% (n = 360,000); AID 651644, 2012; active means well fitted falling curve with a large enough effect; inconclusive means small, poorly fitted or top-dose-only effect; inactive means no such curve, though single readings can be large or run the other way; further: nearly all actives have a fitted effect of over 50% in size
#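 Fission yeast RE007 carrying one integrated HIV-1 vpr copy, seeded at OD 0.01 in PMG+AL medium with 23 nL pinned compound. Grown 24 h at 30 degrees; viability read by BacTiter-Glo luminescence after 5 min.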
# Sm TGR inh – qHTS Assay for the Inhibitors of Schistosoma Mansoni Peroxiredoxins | Potency, µM (titrated, usually from 114 µM), without a hit: at the highest dose activity change, negative = inhibition, most hits filed as inhibitors | purified TGR, DTNB reduction, TNB absorbance 405 nm | actives 3% (n = 360,000) | AID 485364, 2010; further: nearly all actives have a fitted effect of over 60% in size
#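 TGR 20 nM + NADPH 100 uM (dispensed conc.), cpd preinc 15 min RT; start with NADPH (500 uM addition) then DTNB (15 mM addition). Kinetic TNB absorbance, 405 nm filter. Four-parameter Hill fit across titration.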
# FMDV inh – High Throughput Screening for Foot and Mouth Disease Virus Antivirals; FMDV antiviral cell-based qHTS; Potency, µM (top dose mostly 57.9 µM), for inactives: top-dose activity change, negative = inhibition, usual class: inhibitors; actives 1.2% (n = 410,000); AID 1159524, 2015; calls by dose curve; tested in HEK293T cells; further: read-out not given here; nearly all actives have a fitted effect of over 45% in size
# Marburg entry inh – qHTS for inhibitors of binding or entry into cells for Marburg Virus | Marburg virus pseudotyped entry inhibition, cell reporter | actives 1.8% (n = 300,000) | Potency, µM (titrated, usually from 37.8 µM), for the others: at the highest dose activity change, negative = inhibition, usual class: inhibitors | AID 540276, 2011; calls by dose curve; tested in HEK293 cells
# LASV entry inh – qHTS for Inhibitors of binding or entry into cells for Lassa Virus | actives 1.2% (n = 300,000) | AID 540256, 2011 | Potency, µM (highest dose often 37.9 µM), without a hit: top-dose activity change, negative = inhibition, usual class: inhibitors | Lassa virus pseudotype entry inhibition, cell reporter; calls by dose curve; tested in HEK293 cells; further: nearly all actives have a fitted effect of over 50% in size
# HCV inh – qHTS Assay for Inhibitors of Hepatitis C Virus (HCV); AID 651820, 2012; Potency, µM (doses to about 41.8 µM), for the others: at the top dose activity change, negative = inhibition, actives largely listed as inhibitors; actives 3.4% (n = 340,000); Huh7.5.1 HCVcc-Cre infection, luciferase reporter, 44 h
#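 HCVcc-Cre virus at an moi near 0.5 was added right after compound to cells cultured 4 h from seeding (1,000 cells/well). Luciferase activity was determined 44 h later, 15 min after substrate addition at RT.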
# The depositor's hits bear a star; ? = inconclusive; · = no result shown; ! = not confirmed by another sample; [ ] = remark or other dose. Unless noted, the call rests on the fitted dose curve; in most records, active means well fitted curve in the direction sought with a large enough effect; inconclusive means small, poorly fitted or top-dose-only effect, or another doubt; inactive means no such curve, though single readings can be large; an effect the other way counts as inactive or inconclusive. On the % scale 0 is the no-effect control and ±100 the full control effect; potency means the concentration at half of the fitted maximal effect.
SMILES,RE007 growth inh,Sm TGR inh,FMDV inh,Marburg entry inh,LASV entry inh,HCV inh
COc1cccc(N/C(SCc2cccc([N+](=O)[O-])c2)=C(/C#N)C(N)=O)c1,5.1%,-3.6%,35.5µM*,?,?,-15.4%
CC(C)C(=O)Nc1ccc(N2CCCC2)cc1,-2.3%,35.5µM*,39.6%,13.5%,6.3%,-8.0%
CC(=O)N1CCN(CC(=O)Nc2ccccc2Sc2ccc(Cl)cc2)CC1,-21.6%,5.3%,?,-13.7%,5.01µM*,?
O=C(c1ccc2c(c1)N(Cc1ccccc1)C(=O)c1ccccc1S2(=O)=O)N1CCCCCC1,·,-9.5%,22.8%,-23.8%[46.1 µM],?,·
N#Cc1ccc(CSc2nnc(Cc3cccs3)n2Cc2ccco2)cc1,-22.6%,11.2µM*,-18.8%,-3.7%,16.7%,-5.4%
Cc1cc(-c2ccnc(-n3ncc(C(=O)NCCc4cccnc4)c3C)n2)c(C)s1,·,·,-3.3%,·,·,·
CCc1cc2c(nc1CC)CCN(CC/C(C)=N/OC[C@@H](O)[C@H]1O[C@@H]3OC(C)(C)O[C@@H]3[C@H]1O)C2,·,·,·,-6.4%[14.2 µM],·,·
COC(=O)/C=C1/SC(=NC(=O)c2ccc(F)cc2)NC1=O,2.2%,-23.6%,39.8µM*,14.1%[46.1 µM],-13.2%,12.6%
Cc1ccc2nc(N3CCN(S(=O)(=O)c4ccc5c(c4)OCCO5)CC3)c(C#N)cc2c1,6.0%,0.0%,-17.9%,?,?,14.1µM*
COc1cc(/C=N/Nc2ccccn2)cc(OC)c1O,-4.3%,-18.7%,22.7%,?,7.94µM*,?
CCOC(=O)c1cc(C#N)c(=S)[nH]c1C,24.4%,1.2%,-7.4%,·,·,-26.5%
COc1ccc(C(C)=O)cc1COC(=O)CCNS(=O)(=O)c1ccc(C(C)=O)cc1,10.4%,10µM*,-24.2%,·,·,?
CCOC(=O)c1oc2ccc(Br)cc2c1NC(=O)CN1CCN(C)CC1,2.3%,4.7%,-19.5%,?,-8.9%,10µM*
COc1ccc(CN(C)C[C@@H]2OCCCC[C@H](C)Oc3ccc(NC(=O)Nc4ccc(F)cc4)cc3C(=O)N([C@H](C)CO)C[C@H]2C)cc1,7.9%,·,?,·,·,·
COc1cc(NC(=O)C(CCS(C)(=O)=O)N2Cc3ccccc3C2=O)cc(OC)c1OC (configuration not stated),·,-4.7%,0.3%,·,9.1%[46.1 µM],·
CCN(CC)S(=O)(=O)c1cc(NC(=O)CSCc2c(C)noc2C)ccc1C,-1.6%,·,-15.2%,?,2.82µM*,?
O=C(Oc1ccc(NC2=C(Cl)C(=O)c3ccccc3C2=O)cc1)c1ccc([N+](=O)[O-])cc1,-5.8%,-15.9%,?,0.6%,·,?
COC(=O)[C@H](COC(C)(C)C)NC(=O)O[C@@H]1C(=O)c2cc(OC)ccc2O[C@H]1c1ccc(OC)c(Br)c1,·,·,·,-47.4%[14.2 µM],·,·
CN(C)S(=O)(=O)c1cccc(NC(=O)c2ccc(N3CCCC3=O)cc2)c1,-5.9%,·,-19.5%,·,·,22.4µM*
CC1Cc2cc(S(=O)(=O)CCC(=O)Nc3ccc(Cl)cc3F)ccc2N1C(=O)C1CC1 (configuration not stated),·,-1.0%,?,·,-8.2%[46.1 µM],·
Cc1cccc(C(=O)OC(C)C(=O)Nc2ccc(S(=O)(=O)N3CCCC3)cc2)c1O (configuration not stated),2.0%,1.7%,-19.5%,-40.3%,?,?
CC(=O)N1CCN(CCN=CC2=C(O)CC(c3cccs3)CC2=O)CC1 (configuration not stated),1.2%,44.7µM*,-22.8%,-4.0%,7.6%,3.2%
CN(C)CCCN(C(=O)c1ccco1)c1nc(-c2ccc(Cl)cc2)cs1,2.2%,4.0%,-13.6%,·,·,11.2µM*
CN(C)S(=O)(=O)c1ccc(C(=O)Nc2nc3ccccc3[nH]2)cc1,9.5%,-1.6%,23.9%,-10.4%[46.1 µM],·,12.4%
O=C1CCN(CCc2ccccc2)CCN1[C@H](CO)Cc1ccccc1,26.6%,-4.9%,-10.7%,·,·,2.24µM*
SMILES,RE007 growth inh,Sm TGR inh,FMDV inh,Marburg entry inh,LASV entry inh,HCV inh
COC(=O)c1sc2cccc(F)c2c1S(=O)(=O)NCc1ccccc1Cl,·,3.1%,70.8%,·,?,·
CCOC(=O)c1oc2ccccc2c1NC(=O)c1ccco1,3.5%,0.7%,?,·,·,?
Cc1ccc(NC(=O)Cn2cc(C(=O)c3ccco3)c3ccccc32)cc1C,·,4.3%,-15.8%,?,?,·
CCOC(=O)c1ccc(Nc2c(-c3ccc(O)c(OC)c3)nc3nc[nH]n23)cc1,·,31.6µM*,0.1%,·,-17.3%[46.1 µM],·
Cc1ccccc1CN1CCCN(CC(=O)Nc2c(C)cccc2C)S1(=O)=O,·,-0.3%,-2.2%,·,0.3%[46.1 µM],·
CCOCCCn1c(=NC(=O)c2ccco2)c(C(=O)OCC)cc2c(=O)n3cccc(C)c3nc21,-2.6%,-18.4%,19.3%,·,·,11.2µM*
CN1CCN(c2ccccc2NC(=O)c2ccc(-c3cccc([N+](=O)[O-])c3)o2)CC1,24.8%,-6.3%,0.0%,?,?,5.62µM*
COc1ccccc1NC(CC(=O)c1ccccc1)C(=O)OCC(=O)c1ccc(F)cc1 (configuration not stated),-13.0%,20µM*,50.2%,?,-9.8%,7.0%
NC(=O)c1c(NC(=O)C2CCCO2)sc2c1CCCCC2 (configuration not stated),5.7%,?,38.4%,?,7.1%,10.3%
Cc1ccc(S(=O)(=O)Cc2ccc(C(=O)NCc3ccc4c(c3)OCO4)o2)cc1,0.0%,25.1µM*,-20.2%,-22.5%,-3.7%,?
CC(=O)c1c(C)oc2c1cc(NS(=O)(=O)c1ccc(Cl)c(C)c1)c1ccccc12,·,0.8%,-14.5%,?,?,·
CCOC(=O)N1CCC(NC(=O)c2ccc3c(c2)sc2nc(-c4ccccc4)cn23)CC1,-7.0%,1.5%,?,11.2µM*,?,?
COCc1c(C(=O)N2CCN(c3ccccc3O)CC2)cnn1-c1nccc(-c2cccs2)n1,·,·,-17.4%,·,·,·
CCN(CC)S(=O)(=O)c1cc(NC(=O)Cn2cnc3ccccc3c2=O)ccc1C,3.3%,-14.0%,-27.8%,-29.5%,3.9%,11.2µM*
COc1cc(CNC(=O)c2ccc3c(c2)N(C)C(=O)C2CCCCN32)cc(OC)c1OC (configuration not stated),·,4.8%,0.6%,·,?,·
COc1ccccc1NC(=O)Cn1c(=O)n(-c2cccc(C)c2)c(=O)c2c1c1cc(C)ccc1n2C,·,1.3%,0.0%,·,5.2%[46.1 µM],·
O=C(CSc1nc2ccccc2nc1Cc1ccccc1F)Nc1cccc(C(F)(F)F)c1,·,79.4µM*,-7.0%,?,5.2%[46.1 µM],·
COc1ccc(CN(C)Cc2c(O)ccc3ccccc23)cc1,-14.0%,3.16µM*,-10.2%,2.2%[46.1 µM],15.0%[46.1 µM],1.7%
Cc1ccc(NC(=O)c2cc(C(C)(C)C)nn2Cc2ccccc2)cc1,5.2%,2.2%,-17.5%,?,2.82µM*,?
O=C(Cn1nnc(-c2ccc(F)cc2)n1)OCC(=O)c1ccccc1,5.6%,10µM*,3.0%,20.9%[46.1 µM],1.3%[46.1 µM],9.8%
O=C1C2C3C=CC(C3=C3CCCCC3)C2C(=O)N1c1ccccc1 (configuration not stated),35.5µM*,15.8µM*,?,1.7%,-9.8%,12.5%
CN(C)c1ccc(C(CNC(=O)Cc2ccc(Cl)cc2)N2CCOCC2)cc1 (configuration not stated),·,-1.9%,-4.8%,·,11.9%[46.1 µM],·

# Assay outcomes: PubChem BioAssay, National Center for Advancing Translational Sciences (NCATS)
